Experimental data reported in the supplement of paper PMC10849652.
About 7,900 targets were measured; listed, in parts, are those with a hit and a random draw of the rest. About 0.6% of all pairs of compound and target were hits.

Key:
Experiment in all cases: log2 fold change, soluble protein after heating vs DMSO (PISA); higher = thermal stabilisation; K562 cells, 10 uM, 30 min; active = over 0.2 and 3.5 SD of the protein, either way, in both replicates (recomputed)
[1] = compound: CS(=O)(=O)c1ccc(-c2cnc(N)c(C(=O)Nc3ccccc3)n2)cc1
Summary of the method: (§1)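 K562 cells at 2×10^6 cells/mL were treated for 30 min with 10 μM compound, and aliquots were heated for 3 min over 48°C-58°C before pooling. Extraction used PBS with 0.5% NP-40 at 4°C, and soluble protein was the supernatant after 21,000xg for 90 min, measured by TMTpro 16plex LC-MS/MS with channel sums equalised. Thermal stability values, relative to control samples and from duplicates, are log2 fold changes.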

[2] = compound: C[C@@H](Oc1cc(-c2cnn(C3CCNCC3)c2)cnc1N)c1c(Cl)ccc(F)c1Cl [crizotinib]
Summary of the method: as §1

[3] = compound: C[C@@H]1COCCN1C2=NC(=NC(=C2)C3(CC3)S(=O)(=O)C)C4=C5C=CNC5=CC=C4
Summary of the method: as §1

[4] = compound: C[C@H](C1=CC=C(C=C1)C(=O)NC2=C3C=CNC3=NC=C2)N
Summary of the method: as §1

[5] = compound: C[C@H](Nc1ncnc2nc[nH]c12)c1cc2cccc(Cl)c2c(=O)n1-c1ccccc1 [duvelisib]
Summary of the method: as §1

[6] = compound: Cc1cc(Nc2cc(CN3CCOCC3)c3nc(C)c(Cc4ccc(Cl)cc4F)n3n2)n[nH]1 [gandotinib]
Summary of the method: as §1

[7] = compound: Cc1cc(Nc2cc(N3CCN(C)CC3)nc(Sc3ccc(NC(=O)C4CC4)cc3)n2)n[nH]1 [tozasertib]
Summary of the method: as §1

[8] = compound: Cc1cc(SCc2sc(-c3ccc(C(F)(F)F)cc3)nc2C)ccc1OCC(=O)O
Summary of the method: as §1

[9] = compound: Cc1ccc(-n2nc(C(C)(C)C)cc2NC(=O)Nc2ccc(OCCN3CCOCC3)c3ccccc23)cc1 [doramapimod]
Summary of the method: as §1

[10] = compound: Cc1ccc(C(=O)N(CCCN)[C@@H](c2nc3cc(Cl)ccc3c(=O)n2Cc2ccccc2)C(C)C)cc1 [ispinesib]
Summary of the method: as §1

[11] = compound: Cc1cccc(CC(=O)N2CCc3c2ccc(-c2cn(C)c4ncnc(N)c24)c3F)n1
Summary of the method: as §1

[12] = compound: Cc1nc(Nc2ncc(C(=O)Nc3c(C)cccc3Cl)s2)cc(N2CCN(CCO)CC2)n1 [dasatinib]
Summary of the method: as §1

[13] = compound: Cn1cc(-c2ccc3c(c2)CCN3C(=O)Cc2cccc(C(F)(F)F)c2)c2c(N)ncnc21
Summary of the method: as §1

[14] = compound: Cn1cc(-c2ccc3nnc(C(F)(F)c4ccc5ncccc5c4)n3n2)cn1
Summary of the method: as §1

[15] = compound: Cn1cncc1[C@@](N)(c1ccc(Cl)cc1)c1ccc2c(c1)c(-c1cccc(Cl)c1)cc(=O)n2C [tipifarnib]
Summary of the method: as §1

[16] = compound: Cc1cn(-c2cc(NC(=O)c3ccc(C)c(Nc4nccc(-c5cccnc5)n4)c3)cc(C(F)(F)F)c2)cn1 [nilotinib]
Summary of the method: as §1

[17] = compound: Cc1nc(Nc2n[nH]c3c2CN(C(=O)N[C@H](CN(C)C)c2ccccc2)C3(C)C)c2sccc2n1
Summary of the method: as §1

[18] = compound: Cc1ncc(-c2ccnc(Nc3ccc(S(C)(=O)=O)cc3)n2)n1C(C)C
Summary of the method: as §1

[19] = compound: Cc1ccc(NC(=O)c2ccc(CN3CC[C@H](N(C)C)C3)c(C(F)(F)F)c2)cc1Nc1nccc(-c2cncnc2)n1 [bafetinib]
Summary of the method: as §1

[20] = compound: FC(F)(F)c1ccc(/C=C/c2nc(COc3ccc(CCCCn4ccnn4)cc3)co2)cc1 [mubritinib]
Summary of the method: as §1

Measured: log2 fold change

POGZ (UniProt Q7Z3K3)
Chain of UniProt Q7Z3K3 (Q7Z3K3 whole entry, looked up): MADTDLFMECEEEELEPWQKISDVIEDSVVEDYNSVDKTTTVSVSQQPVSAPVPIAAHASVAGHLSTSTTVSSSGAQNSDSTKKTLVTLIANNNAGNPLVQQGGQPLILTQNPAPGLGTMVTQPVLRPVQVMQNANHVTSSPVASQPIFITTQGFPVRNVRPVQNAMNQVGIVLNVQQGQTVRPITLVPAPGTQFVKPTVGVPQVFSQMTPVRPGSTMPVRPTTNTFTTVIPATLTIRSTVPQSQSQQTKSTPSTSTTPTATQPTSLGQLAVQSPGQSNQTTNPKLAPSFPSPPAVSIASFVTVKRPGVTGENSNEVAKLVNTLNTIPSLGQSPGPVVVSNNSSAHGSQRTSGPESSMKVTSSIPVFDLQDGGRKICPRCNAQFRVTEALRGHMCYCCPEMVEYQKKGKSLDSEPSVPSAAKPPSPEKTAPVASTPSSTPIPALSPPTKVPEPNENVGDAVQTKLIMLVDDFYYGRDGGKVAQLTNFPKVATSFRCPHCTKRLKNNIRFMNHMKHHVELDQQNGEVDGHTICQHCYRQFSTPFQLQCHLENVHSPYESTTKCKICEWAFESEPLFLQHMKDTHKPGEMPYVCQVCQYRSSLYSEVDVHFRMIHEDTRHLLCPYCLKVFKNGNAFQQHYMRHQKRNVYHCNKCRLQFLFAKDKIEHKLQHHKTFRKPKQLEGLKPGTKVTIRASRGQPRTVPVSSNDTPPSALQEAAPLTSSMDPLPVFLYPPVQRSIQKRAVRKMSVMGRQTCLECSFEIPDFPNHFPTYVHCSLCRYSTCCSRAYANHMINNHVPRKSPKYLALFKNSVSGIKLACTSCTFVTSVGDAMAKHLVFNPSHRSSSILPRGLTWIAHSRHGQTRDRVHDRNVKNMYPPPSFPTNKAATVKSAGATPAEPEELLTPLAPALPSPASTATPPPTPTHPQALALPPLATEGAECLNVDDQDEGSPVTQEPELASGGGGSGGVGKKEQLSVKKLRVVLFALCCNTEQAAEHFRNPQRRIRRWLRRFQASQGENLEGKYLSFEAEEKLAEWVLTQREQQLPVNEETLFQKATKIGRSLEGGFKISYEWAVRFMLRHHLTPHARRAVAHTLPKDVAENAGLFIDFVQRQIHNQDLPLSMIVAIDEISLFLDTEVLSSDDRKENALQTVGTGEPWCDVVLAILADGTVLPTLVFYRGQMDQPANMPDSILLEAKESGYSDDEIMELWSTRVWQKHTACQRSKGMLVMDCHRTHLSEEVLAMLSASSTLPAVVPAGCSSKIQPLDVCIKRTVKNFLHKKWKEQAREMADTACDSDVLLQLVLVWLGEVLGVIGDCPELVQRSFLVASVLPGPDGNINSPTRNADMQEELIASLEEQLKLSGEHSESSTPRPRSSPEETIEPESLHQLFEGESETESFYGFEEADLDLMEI
inactive: [1] 0.044 | [2] -0.019 | [3] 0.242 | [4] 0.01 | [5] -0.115 | [6] 0.143 | [7] 0.153 | [8] 0.142 | [9] 0.053 | [10] -0.221 | [11] 0.174 | [12] -0.318 | [13] 0.072 | [14] 0.061 | [15] -0.124

PSMC1 (UniProt G3V4X1)
inactive: [4] 0.099 | [6] 0.066 | [11] -0.579 | [16] -0.195 | [17] 0.042 | [18] -0.046 | [13] 0.066 | [15] 0.479

PTP4A3 (UniProt O75365)
Chain of UniProt O75365 (O75365 whole entry, looked up): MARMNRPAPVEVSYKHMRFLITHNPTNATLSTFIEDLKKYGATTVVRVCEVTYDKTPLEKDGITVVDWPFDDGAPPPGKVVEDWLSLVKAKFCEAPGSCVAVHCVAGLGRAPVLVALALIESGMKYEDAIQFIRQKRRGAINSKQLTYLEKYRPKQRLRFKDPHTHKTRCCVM
inactive: [19] 0.162

PEX5 isoform 4 (UniProt P50542)
inactive: [1] -0.091 | [3] -0.016 | [4] 0.15 | [5] -0.379 | [7] -0.013 | [8] -0.047 | [10] -0.078 | [12] 0.139 | [13] 0.219 | [14] -0.078

PTK2B (UniProt Q14289)
inactive: [1] -0.029 | [3] -0.03 | [4] 0.234 | [5] 0.182 | [6] -0.03 | [7] -0.067 | [8] 0.016 | [10] -0.233 | [19] -0.024 | [11] -0.063 | [16] 0.14 | [17] 0.104 | [12] -0.043 | [18] 0.276 | [13] -0.113 | [14] -0.014 | [15] -0.521 | [20] -0.003

PIM1 isoform 2 (UniProt P11309)
Chain of UniProt P11309 (P11309 whole entry, looked up): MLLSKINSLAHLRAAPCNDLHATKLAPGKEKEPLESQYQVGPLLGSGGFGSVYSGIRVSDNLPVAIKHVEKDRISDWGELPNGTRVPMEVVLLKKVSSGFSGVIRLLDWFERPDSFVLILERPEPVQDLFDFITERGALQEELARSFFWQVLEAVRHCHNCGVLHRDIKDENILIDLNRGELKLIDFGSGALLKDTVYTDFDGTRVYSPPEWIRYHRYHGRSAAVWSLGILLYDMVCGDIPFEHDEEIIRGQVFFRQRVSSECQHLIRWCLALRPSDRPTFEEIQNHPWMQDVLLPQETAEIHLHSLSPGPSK
inactive: [6] -0.084 | [11] -0.263 | [20] 0.721

PSMD8 (UniProt K7ERW6)
inactive: [2] -0.021 | [7] -0.231 | [9] 0.066

PPP1R12B isoform 6 (UniProt O60237)
inactive: [19] -0.024 | [16] -0.004 | [17] -0.191 | [18] 0.007

PDE4A (UniProt P27815)
inactive: [2] 0.055 | [3] -0.102 | [4] -0.171 | [7] 0.027 | [9] 0.065 | [10] -0.098 | [19] -0.157 | [13] -0.016 | [14] 0.021 | [15] -0.108

PCBP2 (UniProt F8VZX2)
inactive: [2] -0.273 | [4] 0.234 | [5] -0.147 | [8] 0.065 | [9] -0.107 | [10] -0.124 | [19] 0.029 | [16] 0.029 | [17] -0.112 | [12] -0.144 | [18] 0.049 | [13] -0.022 | [14] -0.196 | [20] -0.153

PDE4DIP (UniProt E9PS60)
inactive: [2] -0.225 | [4] 0.212 | [9] 0.102 | [13] -0.007

PCNX1 (UniProt Q96RV3)
Chain of UniProt Q96RV3 (Q96RV3 whole entry, looked up): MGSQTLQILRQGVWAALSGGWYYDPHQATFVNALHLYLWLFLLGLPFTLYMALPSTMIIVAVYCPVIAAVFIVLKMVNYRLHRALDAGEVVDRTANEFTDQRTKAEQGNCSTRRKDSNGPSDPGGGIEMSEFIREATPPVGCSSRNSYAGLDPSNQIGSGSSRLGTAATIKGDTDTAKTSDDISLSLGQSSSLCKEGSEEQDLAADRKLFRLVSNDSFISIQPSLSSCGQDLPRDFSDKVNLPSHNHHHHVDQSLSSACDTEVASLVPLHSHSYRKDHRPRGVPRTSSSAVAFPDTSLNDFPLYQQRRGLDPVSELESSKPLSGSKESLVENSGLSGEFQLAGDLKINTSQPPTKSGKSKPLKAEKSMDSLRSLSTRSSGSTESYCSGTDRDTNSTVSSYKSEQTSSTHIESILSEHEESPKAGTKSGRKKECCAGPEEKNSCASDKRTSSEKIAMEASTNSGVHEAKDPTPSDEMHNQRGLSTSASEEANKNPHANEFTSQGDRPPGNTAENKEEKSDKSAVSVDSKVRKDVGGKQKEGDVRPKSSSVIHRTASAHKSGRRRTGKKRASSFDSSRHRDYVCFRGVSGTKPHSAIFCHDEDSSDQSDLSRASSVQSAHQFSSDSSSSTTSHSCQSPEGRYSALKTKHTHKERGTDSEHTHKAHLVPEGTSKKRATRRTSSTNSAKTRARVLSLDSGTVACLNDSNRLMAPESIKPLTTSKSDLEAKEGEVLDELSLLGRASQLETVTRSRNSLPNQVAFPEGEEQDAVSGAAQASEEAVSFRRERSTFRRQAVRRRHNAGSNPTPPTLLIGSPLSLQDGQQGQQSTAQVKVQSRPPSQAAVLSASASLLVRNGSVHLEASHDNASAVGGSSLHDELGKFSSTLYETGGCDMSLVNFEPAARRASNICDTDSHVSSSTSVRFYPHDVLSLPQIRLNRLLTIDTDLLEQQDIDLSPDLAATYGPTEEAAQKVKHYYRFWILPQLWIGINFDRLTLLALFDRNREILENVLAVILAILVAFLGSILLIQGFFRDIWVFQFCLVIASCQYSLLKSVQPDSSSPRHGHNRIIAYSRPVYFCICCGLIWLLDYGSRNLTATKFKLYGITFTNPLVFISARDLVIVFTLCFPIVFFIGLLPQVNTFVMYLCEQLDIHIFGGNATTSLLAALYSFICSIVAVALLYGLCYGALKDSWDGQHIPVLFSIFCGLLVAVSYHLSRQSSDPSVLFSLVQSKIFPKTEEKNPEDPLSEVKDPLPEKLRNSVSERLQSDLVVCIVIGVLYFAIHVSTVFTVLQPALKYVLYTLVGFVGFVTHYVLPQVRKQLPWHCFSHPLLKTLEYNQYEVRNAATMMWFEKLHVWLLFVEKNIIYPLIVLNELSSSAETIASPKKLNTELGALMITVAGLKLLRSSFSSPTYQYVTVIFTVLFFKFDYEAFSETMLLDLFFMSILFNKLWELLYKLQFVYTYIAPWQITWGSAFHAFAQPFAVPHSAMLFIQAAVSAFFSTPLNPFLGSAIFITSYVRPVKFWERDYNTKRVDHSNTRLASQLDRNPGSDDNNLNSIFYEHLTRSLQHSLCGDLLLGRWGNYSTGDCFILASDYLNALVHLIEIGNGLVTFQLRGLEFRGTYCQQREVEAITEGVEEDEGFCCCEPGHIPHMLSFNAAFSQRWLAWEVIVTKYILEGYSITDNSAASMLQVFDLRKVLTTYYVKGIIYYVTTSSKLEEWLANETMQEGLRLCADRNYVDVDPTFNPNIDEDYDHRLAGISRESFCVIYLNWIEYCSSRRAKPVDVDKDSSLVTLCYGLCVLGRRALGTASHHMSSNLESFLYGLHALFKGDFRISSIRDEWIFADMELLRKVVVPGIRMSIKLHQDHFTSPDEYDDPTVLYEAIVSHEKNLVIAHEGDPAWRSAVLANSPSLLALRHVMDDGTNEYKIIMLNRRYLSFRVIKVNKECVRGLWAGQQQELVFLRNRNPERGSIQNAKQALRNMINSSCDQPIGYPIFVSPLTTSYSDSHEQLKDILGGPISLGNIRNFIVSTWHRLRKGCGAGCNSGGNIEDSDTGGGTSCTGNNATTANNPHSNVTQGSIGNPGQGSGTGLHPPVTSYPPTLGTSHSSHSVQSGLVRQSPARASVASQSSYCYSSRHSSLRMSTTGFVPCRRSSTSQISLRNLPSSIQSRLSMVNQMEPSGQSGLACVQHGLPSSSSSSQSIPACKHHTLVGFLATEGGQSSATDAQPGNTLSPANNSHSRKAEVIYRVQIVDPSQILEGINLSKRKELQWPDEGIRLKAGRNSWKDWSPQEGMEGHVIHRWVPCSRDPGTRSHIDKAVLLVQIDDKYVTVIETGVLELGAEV
inactive: [3] 0.257 | [7] 0.071 | [19] -0.112 | [16] 0.007 | [17] 0.009 | [18] 0 | [15] 0.305 | [20] -0.019

POLR2E (UniProt P19388)
inactive: [2] 0.112 | [3] -0.027 | [4] 0.14 | [5] -0.001 | [6] 0.157 | [7] 0.02 | [8] 0.089 | [9] -0.078 | [10] -0.058 | [19] 0.055 | [11] -0.03 | [16] -0.007 | [17] 0.112 | [12] 0.025 | [18] 0.306 | [13] -0.056 | [14] 0.005 | [15] -0.088 | [20] 0.023

PMS2CL (UniProt Q68D20)
Chain of UniProt Q68D20 (Q68D20 whole entry, looked up): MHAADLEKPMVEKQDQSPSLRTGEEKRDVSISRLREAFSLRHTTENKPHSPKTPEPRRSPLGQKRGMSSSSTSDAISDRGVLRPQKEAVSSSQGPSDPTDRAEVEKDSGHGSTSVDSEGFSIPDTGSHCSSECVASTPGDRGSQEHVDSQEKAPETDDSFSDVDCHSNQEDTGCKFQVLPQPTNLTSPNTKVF
inactive: [3] -0.091 | [10] 0.105 | [16] -0.189 | [17] -0.154 | [18] 0.115 | [14] -0.128 | [20] -0.054

PPP2R5C isoform 2 (UniProt Q13362)
inactive: [2] 0.243 | [9] 0.052 | [10] 0.023 | [19] 0.046 | [14] 0.037 | [20] -0.057

PIAS4 (UniProt Q8N2W9)
inactive: [2] -0.178 | [3] 0.047 | [5] 0.036 | [6] -0.013 | [7] -0.009 | [8] 0.021 | [9] 0.061 | [10] -0.278 | [11] 0 | [12] -0.116 | [14] 0.313 | [15] 0.002 | [20] 0.199

PRKD2 (UniProt M0R346)
inactive: [1] -0.025 | [3] 0.241 | [6] 0.109 | [19] -0.147 | [11] -0.136

PRR14L (UniProt Q5THK1)
inactive: [4] -0.072 | [6] -0.084 | [7] -0.247 | [11] -0.156 | [16] -0.027 | [17] -0.044 | [18] -0.007 | [13] 0.019 | [15] -0.039

PUM1 (UniProt Q14671)
inactive: [2] -0.079 | [4] -0.362 | [5] -0.187 | [6] 0.207 | [7] 0.019 | [8] 0.203 | [9] 0.041 | [11] -0.202 | [12] -0.207 | [13] 0.229

PTEN isoform 2 (UniProt P60484)
Chain of UniProt P60484 (P60484 whole entry, looked up): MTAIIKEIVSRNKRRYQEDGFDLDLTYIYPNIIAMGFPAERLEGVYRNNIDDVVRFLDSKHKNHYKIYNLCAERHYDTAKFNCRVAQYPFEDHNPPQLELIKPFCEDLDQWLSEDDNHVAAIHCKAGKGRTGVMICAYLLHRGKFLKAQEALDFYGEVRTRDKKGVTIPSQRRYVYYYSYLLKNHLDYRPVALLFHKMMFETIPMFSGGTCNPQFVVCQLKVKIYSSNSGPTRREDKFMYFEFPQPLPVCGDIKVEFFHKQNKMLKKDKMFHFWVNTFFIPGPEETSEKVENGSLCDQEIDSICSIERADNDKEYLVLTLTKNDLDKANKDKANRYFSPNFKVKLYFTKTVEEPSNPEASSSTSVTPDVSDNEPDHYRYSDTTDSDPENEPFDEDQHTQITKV
inactive: [2] 0.077 | [6] 0.312 | [9] 0.001 | [10] 0.024 | [11] 0.158 | [14] -0.087 | [15] -0.212
